The nature of assay [1]: Quantitative High-Throughput drug screen in 47 multiple myeloma cell lines against the NCATS MIPE library collection: KMS12PE_JCRB cell viability assay (AID 1918972). Also: nearly all actives have a fitted effect of over 30% in size. Also: potency is read from the fitted curve at half-maximal effect. As to viability: series mostly up to about 46 µM. The method, boiled down:
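Relative luminescence from CellTiter-Glo served as the viability signal, referenced to DMSO-treated (100%) and cell-free medium (0%) controls. Treatment lasted 48 hours at 37C with 500 cells per well.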

Assay [2] is described as follows: Quantitative High-Throughput drug screen in 47 multiple myeloma cell lines against the NCATS MIPE library collection: KMS20_JCRB cell viability assay (AID 1918973). Also: nearly all actives have a fitted effect of over 45% in size. Also: potency is read from the fitted curve at half-maximal effect. The method, boiled down:
(§1)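 Approved and investigational drugs from MIPE 4.0 were added by pin tool to 500 cells per well. After 48 hours at 37C, ATP-based CellTiter-Glo luminescence indicated remaining viability.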

A short description of assay [3]: Quantitative High-Throughput drug screen in 47 multiple myeloma cell lines against the NCATS MIPE library collection: MOLP8_DSMZ cell viability assay (AID 1918977). Also: nearly all actives have a fitted effect of over 45% in size. Also: potency is read from the fitted curve at half-maximal effect. The method, boiled down: (§2)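 Readout: median RLU from CellTiter-Glo after 5 min at room temperature. Preceding step was 48 h drug treatment of 500 cells/well at 37 °C, 5% CO2, with DMSO-only and media-only control wells.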

Assay [4] in a line: Quantitative High-Throughput drug screen in 47 multiple myeloma cell lines against the NCATS MIPE library collection: MM1S_ATCC cell viability assay (AID 1918980). Also: potency is read from the fitted curve at half-maximal effect; nearly all actives have a fitted effect of over 45% in size. The note with it: MM1S myeloma viability, CellTiter-Glo ATP luminescence, 48 h. The method, boiled down: as §2
On the technique in general: In ATP-based viability assays light output follows the ATP content of the culture.

Assay [5] can be described thus: Quantitative High-Throughput drug screen in 47 multiple myeloma cell lines against the NCATS MIPE library collection: MM1R_ATCC cell viability assay (AID 1918981). Also: nearly all actives have a fitted effect of over 35% in size. Also: potency is read from the fitted curve at half-maximal effect. The method, boiled down:
as §2

Assay [6] is described as follows: Quantitative High-Throughput drug screen in 47 multiple myeloma cell lines against the NCATS MIPE library collection: MMM1_PLB cell viability assay (AID 1918976). Also: nearly all actives have a fitted effect of over 35% in size. Also: potency is read from the fitted curve at half-maximal effect. The text has this: (§3) PI: Beverly A. Mock Ph.D.
(§4) Laboratory of Cancer Biology and Genetics,
(§5) Center for Cancer Research, National Cancer Institute,
(§6) National Institute of Health, Bethesda, Maryland
(§7) Drug resistance and disease progression are common in multiple myeloma (MM) patients, underscoring the need for new therapeutic combinations. […] We hypothesized that effective combinations would reduce MYC expression and enhance p16 activity. […] These preclinical data identify potentially useful drug combinations for evaluation in drug-resistant MM and reveal potential mechanisms of combined drug sensitivity.
(§8) Described herein is the primary MIPE qHTS used to cherrypick compounds. Validated compounds were then further tested for potential synergistic activiy.
(§9) [1] Peat TJ, Gaikwad SM, Dubois W, Gyabaah-Kessie N, Zhang S, Gorjifard S, Phyo Z, Andres M, Hughitt VK, Simpson RM, Miller MA, Girvin AT, Taylor A, Williams D, D'Antonio N, Zhang Y, Rajagopalan A, Flietner E, Wilson K, Zhang X, Shinn P, Klumpp-Thomas C, McKnight C, Itkin Z, Chen L, Kazandijian D, Zhang J, Michalowski AM, Simmons JK, Keats J, Thomas CJ, Mock BA. Drug combinations identified by high-throughput screening promote cell cycle transition and upregulate Smad pathways in myeloma. Cancer Lett. 2023 Aug 1;568:216284. doi: 10.1016/j.canlet.2023.216284. Epub 2023 Jun 24. PMID: 37356470; PMCID: PMC10408729.
(§10) SEQUENCE No. (e.g., 1, 2, 3, etc.); […] (e.g., Cells, Incubation, Reagent, etc.); VALUE and DESCRIPTION.
(§11) 1; Cells; 5 uL; white, solid bottom 1536-well Greiner assay plate.
(§12) 2; Compounds; 23 nL; Kalypsis pin tool (Wako USA) equipped with a 1536-well pin head to transfer to the assay plates.
(§13) 3; Incubation; 48 hours; 37C incubation.
(§14) 4; Reagent;5uL; CellTiter Glo (Promega).
(§15) 5; Detector; 425V; Luminescence; Viewlux PerkinElmer. […]
(§16) 1. […] Briefly, the corresponding myeloma cell lines were screened in 1,536-well plates with 500 cells, 5-uL per well for inhibition of cell viability (assessed by measuring ATP levels with CellTiterGlo). […]
(§17) 5. Signal was measured as median relative luminescence units on a ViewLux (PerkinElmer) multiplate reader. […]

A short description of assay [7]: Quantitative High-Throughput drug screen in 47 multiple myeloma cell lines against the NCATS MIPE library collection: NCIH929_DSMZ cell viability assay (AID 1918978). Also: nearly all actives have a fitted effect of over 35% in size. Also: potency is read from the fitted curve at half-maximal effect.
Source text: as §3, §4, §5, §6, §7, §8, §9, §10, §11, §12, §13, §14, §15, §16, §17

The nature of assay [8]: Quantitative High-Throughput drug screen in 47 multiple myeloma cell lines against the NCATS MIPE library collection: OCIMY1_PLB cell viability assay (AID 1918979). Also: series mostly up to about 46 µM; nearly all actives have a fitted effect of over 35% in size. The method, boiled down:
as §2

The nature of assay [9]: Quantitative High-Throughput drug screen in 47 multiple myeloma cell lines against the NCATS MIPE library collection: KMS21BM_JCRB cell viability assay (AID 1918974). Also: potency is read from the fitted curve at half-maximal effect. Conditions: ATP luminescence, 48 h. The method, boiled down: as §1
The nature of assay [10]: Quantitative High-Throughput drug screen in 47 multiple myeloma cell lines against the NCATS MIPE library collection: KMS26_JCRB cell viability assay (AID 1918975). Also: potency is read from the fitted curve at half-maximal effect; nearly all actives have a fitted effect of over 45% in size. The note with it: KMS26 myeloma cells viability, CellTiter-Glo ATP, 48 h. The method, boiled down: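 Viability readout: CellTiter-Glo luminescence following 5 min room-temperature incubation with reagent. Prior exposure: 48 h, 37C, humidified 5% CO2, 500 cells per well.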

Inconclusive results are not listed. The source made the active and inactive calls. Calls follow the shape of the dose curve; as a rule, active = well fitted curve in the direction sought with a large enough effect; inconclusive = small, poorly fitted or top-dose-only effect, or another doubt; inactive = no such curve, though single readings can be large; an effect the other way counts as inactive or inconclusive.

Take `COc1ccc(C(=O)N2CCCC2=O)cc1`: the Potency entry in [1], in assay [2], in assay [3] and in assay [5] was “inactive” each time. Also, the Potency in assay [4] is 296 nM (active).

For the molecule `COC(=O)C1=CCCN(C)C1`, the Potency result in [1], in [7] and in [5] was “inactive” in each case. Moreover, the Potency in assay [6] is 1050 nM (active). In addition, the result in assay [8] was inactive.

Consider `C[C@@H]1C[C@@H]([C@H](O)CC2CC(=O)NC(=O)C2)C(=O)[C@@H](C)C1`, for which the Potency is 418 nM (active) in [1]; 1660 nM (active) in assay [2]; 526 nM (active) in [9]; 132 nM (active) in [10]; 662 nM (active) in [6]; 296 nM (active) in assay [3]. In addition, the Potency in [7] is 1870 nM (active); in assay [4], 4180 nM (active); in assay [5], 1660 nM (active).

On to `O=C(O)c1nn(Cc2ccc(Cl)cc2Cl)c2ccccc12`, for which the Potency result in [1], in assay [6], in assay [3], in assay [7] and in assay [5] was “inactive” throughout.

The record behind these values is PubChem BioAssay (NCATS).
